# Compounds with a hit are over-represented: about 15% of the library has one in this group of screens.
# Gal4-VP16 FLuc: Gal4-VP16 reporter inhibition counter-screen | Drosophila S2 Gal4-VP16 UAS-luciferase, luminescence, 20 h | Potency, µM (titrated, usually from 53.6 µM), for the others: top-dose activity, negative = inhibition, actives largely listed as inhibitors | 310,000 tested, 3.5% active | AID 2546;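 note: Gal4-VP16 expression switched on by copper sulfate through the metallothionein promoter; nearly all actives have a fitted effect of over 50% in size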
# 12-LOX inh: blocks human arachidonate 12S-lipoxygenase; P18054; purified 12hLO, xylenol orange hydroperoxide absorbance; Potency, µM (doses to about 108 µM), for the others: at the top dose activity change, negative = inhibition, hits mostly inhibitors; 580,000 tested, 1.1% active; AID 1671190
#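 Purified human 12hLO at 150 nM in 25 mM Hepes, 0.01% Triton X-100, pH 7.0, preincubated 15 min at room temperature with compound. Reaction started with 40 uM arachidonic acid, 30 min at room temperature. Hydroperoxide measured by Fe-xylenol orange, 573/405 nm absorbance ratio.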
# ELG1 DNA repair: ELG1-dependent DNA repair inhibition | HEK293T ELG1-luciferase reporter, luminescence, 16 h; DNA damage induced by 5-fluorouridine | Potency, µM (highest dose often 46.1 µM), for inactives: at the highest dose activity change, negative = inhibition, usual class: inhibitors | 330,000 tested, 2.3% active | AID 504467; note: nearly all actives have a fitted effect of over 55% in size
#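 Cells (2,000 per well) received 5-fluorouridine plus test compound or DMSO and were incubated 16 hr at 37 °C, 5% CO2. Luciferase activity was read by luminescence 30 min after ONE-Glo addition; signal suppression marked inhibition of damage-induced ELG1 function.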
# DT40 TDP1 no CPT: qHTS for Inhibitors of human tyrosyl-DNA phosphodiesterase 1 (TDP1): qHTS in cells in absence of CPT | DT40 Tdp1-/- hTDP1 cells, no CPT, ATP luminescence, 48 h | Potency, µM (top dose mostly 46.2 µM), for the others: at the highest dose activity change, negative = growth inhibition, most hits filed as inhibitors | 420,000 tested, 15% active | AID 686978, 2013; note: nearly all actives have a fitted effect of over 55% in size
#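 Cells were dispensed at 400 per well, compounds added by pin tool, plates incubated ≥48 hr at 37 °C, then CellTiter-Glo added for 30 min at room temperature before luminescence reading. Line: DT40 Tdp1-/- complemented with hTDP1; camptothecin omitted.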
# RORg inh: inhibitors of mouse ROR gamma transcriptional activity. Drosophila S2 Gal4-RORgamma UAS-luciferase reporter, 20 h. Potency, µM (titrated, usually from 53.6 µM), for inactives: at the highest dose activity change, negative = inhibition, usual class: inhibitors. 310,000 tested, 5.4% active. AID 2551; note: nearly all actives have a fitted effect of over 60% in size
# Target sequence (P51450 whole entry, looked up, the tested form may be a part): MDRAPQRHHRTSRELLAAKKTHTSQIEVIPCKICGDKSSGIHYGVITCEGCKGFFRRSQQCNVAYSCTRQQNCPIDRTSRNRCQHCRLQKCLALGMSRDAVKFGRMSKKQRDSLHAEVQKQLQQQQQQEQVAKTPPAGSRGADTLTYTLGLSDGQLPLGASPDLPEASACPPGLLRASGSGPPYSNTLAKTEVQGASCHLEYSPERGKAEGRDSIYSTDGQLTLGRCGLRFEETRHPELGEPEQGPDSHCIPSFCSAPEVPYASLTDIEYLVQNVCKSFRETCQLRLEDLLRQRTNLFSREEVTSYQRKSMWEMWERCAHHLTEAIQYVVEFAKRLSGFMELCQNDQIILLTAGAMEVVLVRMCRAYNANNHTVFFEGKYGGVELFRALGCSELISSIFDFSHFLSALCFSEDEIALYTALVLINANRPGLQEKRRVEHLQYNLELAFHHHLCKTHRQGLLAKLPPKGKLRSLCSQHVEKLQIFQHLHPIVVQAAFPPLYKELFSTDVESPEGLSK
#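 Stable Schneider cell line, Gal4 DNA-binding domain fused to ROR gamma, UAS-luciferase. Cmpd 1 hr RT → CuSO4 700 uM final → 20 hr RT → luciferase reagent 10 min → luminescence.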
# TDP1 cell CPT: growth inhibition of DT40 Tdp1-/-;hTDP1 cells with camptothecin (screen for TDP1 inhibitors). 420,000 tested, 12% active. AID 686979. chicken DT40 Tdp1-/-;hTDP1 cells + 20 nM CPT, ATP luminescence, 48 h. Potency, µM (series often up to 46.2 µM), for the others: at the highest dose activity change, negative = growth inhibition, usual class: inhibitors; note: nearly all actives have a fitted effect of over 55% in size
#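 Chicken DT40 Tdp1-/- cells complemented with human TDP1, 400 cells/well, exposed to compounds plus 20 nM camptothecin for at least 48 h at 37 C; viability read as ATP content by CellTiter-Glo luminescence.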
# Starred values were filed as active, the others as inactive; ? = inconclusive; nt = not tested or not shown; [ ] = dose if it differs, or a comment. Calls come from the whole dose curve; as a rule, active = well fitted curve in the direction sought with a large enough effect; inconclusive = small, poorly fitted or top-dose-only effect, or another doubt; inactive = no such curve, though single readings can be large; an effect the other way counts as inactive or inconclusive. % is set by controls: 0 for no effect and ±100 for the full control effect; potency is the fitted concentration of half-maximal effect.
SMILES,Gal4-VP16 FLuc,12-LOX inh,ELG1 DNA repair,DT40 TDP1 no CPT,RORg inh,TDP1 cell CPT
COc1cccc(C(=O)NC(=S)Nc2cccnc2)c1,-25%,-30%,?,-3%,?,6%
COc1cc(NC(=O)c2nccnc2N)cc(C(=O)Nc2cccc(C(F)(F)F)c2)c1,1%,19%,0%,?,-10%,?
Cc1ccc(Cl)cc1N1CCN(CCCNc2ncnc3onc(-c4ccc(Cl)cc4)c23)CC1,nt,0%,nt,?,nt,?
CCN(CC)S(=O)(=O)c1ccc2nc(N)sc2c1,nt,-5%,nt,nt,nt,nt
C[C@H]1CCCCO[C@H](CN(C)Cc2ccncc2)[C@@H](C)CN([C@@H](C)CO)C(=O)c2cc(NS(=O)(=O)c3ccccc3)ccc2O1,nt,-5%,nt,?,nt,4%
Cc1cccc(CN2CCc3c(OCC(=O)N4CCCc5ccccc54)cccc3C2=O)c1,-11%,0%,?,5.8µM*,?,4.6µM*
COc1cccc(C=Cc2nccc3ccccc23)c1OC,nt,?,nt,16µM*,nt,?
CCc1cnc2c(c1SCC(=O)NCc1ccccc1)c(=O)n(C)c(=O)n2C,nt,-21%,nt,?,nt,12µM*
Cc1cccc(C)c1N1C(=O)c2ccccc2NC(=O)C1C(=O)Nc1ccc(N2CCOCC2)cc1 (configuration not stated),nt,-1%,nt,15µM*,nt,?
C=C[C@H]1C(C(=O)OCC)=CC[C@@H](c2ccccc2)N1S(=O)(=O)c1ccc(C)cc1,nt,11%,nt,21µM*,nt,23µM*
CCNC(=O)N(C1CC1)C1CCOC2(CCN(C(=O)Cc3ccccc3F)CC2)C1 (configuration not stated),nt,26%,nt,nt,nt,nt
CCN1CCN(c2ccc(NC(=O)c3cc(S(=O)(=O)N4CCCC4)ccc3Cl)cc2)CC1,nt,-20%,25%,26µM*,nt,?
CC1(C)CC(NC(=O)CCc2ccsc2)CC(C)(C)N1,nt,-12%,nt,nt,nt,nt
COc1ccc(CN(Cc2ccccn2)C(=O)CN2C(=O)C(C)Oc3ccccc32)cc1 (configuration not stated),5%,0%,?,21µM*,32%,?
COc1ccc(C=O)cc1COc1ccc(F)cc1F,-13%,-1%,-4%,?,9%,?
CCCCCC/C(C)=C1/SC(=S)NC1=O,-19%,?,-2%,-7%,16µM*,4%
CC(C)CCSc1nc2c(c(=O)[nH]c(=O)n2C)n1C(C)C,nt,36%,nt,nt,nt,nt
C=CCNC(=S)NNC(=O)c1ccc(OCC)cc1,-8%,2%,-1%,21µM*,-43%,?
C=CCNC(=S)N(Cc1ccccc1)Cc1ccc(F)cc1,-28%,-14%,0%,-46%,18µM*,?
C=CCN(C)NC(=O)Nc1ccccc1,0%,1%,8%,-1%,20%,-30%
S=C(NCc1ccccn1)Nc1ccccc1,?,-2%,?,5%,14µM*,17%
Cc1noc(C)c1CC(=O)N1CCCC(C(=O)c2ccc(C(C)(C)C)cc2)C1 (configuration not stated),?,0%,?,21µM*,-40%,21µM*
COc1ccccc1-c1cnc(Nc2cccc(N[S+](C)(=O)[O-])c2)c2c1CCO2,nt,-6%[176 µM],nt,nt,nt,nt
CCCCOCCN(C)CC(=O)NCCCOC,nt,3%,nt,nt,nt,nt
CCc1c(C)sc2c1CCN(Cc1ccccc1C#N)C2c1ccccc1 (configuration not stated),nt,-14%,nt,?,nt,9.2µM*
SMILES,Gal4-VP16 FLuc,12-LOX inh,ELG1 DNA repair,DT40 TDP1 no CPT,RORg inh,TDP1 cell CPT
O=C1CCCC2=C1C(c1ccccc1Cl)CC(=O)N2c1ccccc1F (configuration not stated),nt,-4%,nt,nt,nt,nt
CCOc1cc(CNC(=O)c2ccc(NC(=O)c3nsc4ccccc34)cc2)ccc1OC,nt,-18%,nt,?,nt,?
Cc1ccccc1OCCCCn1cnc2ccccc21,10µM*,-15%,?,13µM*,-101%,12µM*
O=C(Cc1ccccc1[N+](=O)[O-])Nc1nccs1,-5%,-14%,-8%,?,9%,8.2µM*
COc1ccc(NC(=O)c2ccc3ccccc3c2)cc1,-2%,13%,?,4%,-33%,6%
COc1ccc(CCNC(=O)CCc2c(C)nc3c4c(C)cc(C)nc4nn3c2C)cc1OC,nt,-17%,nt,16µM*,nt,?
CN(C)c1ccc(C(CNC(=O)c2cccc(C(F)(F)F)c2)N2CCCC2)cc1 (configuration not stated),nt,-2%,nt,16µM*,nt,15µM*
O=C(O)C1OC(Oc2cc3oc(-c4ccccc4)cc(=O)c3c(O)c2O)C(O)C(O)C1O (configuration not stated),-26%,-1%,?,?,-4%,23µM*
COC(=O)c1cnc(Oc2ccc(NC(=O)NC(=O)c3ccccc3Cl)cc2)cc1C(F)(F)F,-27%,85%,-18%,4.1µM*,-9%,?
Cc1ccc(NC(=O)CSc2nnc(NC(=O)c3ccc(S(=O)(=O)N4CCOCC4)cc3)s2)cc1,32µM*,-1%,?,?,-103%,-20%
CC(=O)c1cccc(NC(=O)CSc2nncn2CCc2cccs2)c1,nt,-6%,nt,nt,nt,nt
CC1CCC/C(=N\NC(=O)Nc2ccccc2)C1 (configuration not stated),-15%,-3%,28%,-10%,-19%,12%
CC(C)(C)OC(=O)C[C@@H]1C/C=C\C[C@H](CC(=O)N[C@H](CO)Cc2ccccc2)C(=O)N[C@@H](Cc2ccccc2)COC1=O,nt,-2%,?,?,nt,?
O=c1cc(CSc2nnnn2-c2ccccc2)[nH]n1-c1ccc(F)cc1,nt,18µM*,nt,nt,nt,nt
c1ccc(-c2csc(Nc3cccnc3)n2)nc1,13%,28%,?,?,?,?
CCCCn1cnc2c(SCc3cccc(F)c3)nc(N)nc21,nt,-22%,nt,?,nt,-23%
O=C(NCC(c1cccnc1)N1CCN(c2ccccc2F)CC1)C(=O)Nc1ccc(F)cc1F (configuration not stated),nt,5%,nt,15µM*,nt,?
O=C(Nc1cc(C(F)(F)F)ccc1N1CCCCC1)c1ccc(Br)o1,-7%,9%,8%,?,18%,18µM*
CNC(=O)N(O)C1N(/N=C/c2ccc(SC)cc2)C(=S)SC1(C)C (configuration not stated),-12%,4%,0%,7%,-14%,0%
O=C(Nc1ccc(N2CCCCCC2)cc1)c1ccccc1Cl,7%,-64%,?,16µM*,18%,13µM*
